What was measured:
[1] = target: MAP kinase-activated protein kinase 2 (Homo sapiens) (UniProt P49137); conditions: at 10 µM
[2] = target: MAP kinase-activated protein kinase 3 (Homo sapiens) (UniProt Q16644); conditions: at 10 µM
[3] = target: Serine/threonine-protein kinase MARK1 (Homo sapiens) (UniProt Q9P0L2); conditions: at 1 µM
[4] = target: Serine/threonine-protein kinase MARK1 (Homo sapiens) (UniProt Q9P0L2); conditions: at 10 µM
[5] = target: Dual specificity mitogen-activated protein kinase kinase 1 (Homo sapiens) (UniProt Q02750); conditions: at 1 µM
[6] = target: Dual specificity mitogen-activated protein kinase kinase 1 (Homo sapiens) (UniProt Q02750); conditions: at 10 µM
[7] = target: Maternal embryonic leucine zipper kinase (Homo sapiens) (UniProt Q14680); conditions: at 1 µM
[8] = target: Maternal embryonic leucine zipper kinase (Homo sapiens) (UniProt Q14680); conditions: at 10 µM
[9] = target: Misshapen-like kinase 1 (Homo sapiens) (UniProt Q8N4C8); conditions: at 1 µM
[10] = target: Misshapen-like kinase 1 (Homo sapiens) (UniProt Q8N4C8); conditions: at 10 µM

Chain of Dual specificity mitogen-activated protein kinase kinase 1 (Homo sapiens) (Q02750 whole entry): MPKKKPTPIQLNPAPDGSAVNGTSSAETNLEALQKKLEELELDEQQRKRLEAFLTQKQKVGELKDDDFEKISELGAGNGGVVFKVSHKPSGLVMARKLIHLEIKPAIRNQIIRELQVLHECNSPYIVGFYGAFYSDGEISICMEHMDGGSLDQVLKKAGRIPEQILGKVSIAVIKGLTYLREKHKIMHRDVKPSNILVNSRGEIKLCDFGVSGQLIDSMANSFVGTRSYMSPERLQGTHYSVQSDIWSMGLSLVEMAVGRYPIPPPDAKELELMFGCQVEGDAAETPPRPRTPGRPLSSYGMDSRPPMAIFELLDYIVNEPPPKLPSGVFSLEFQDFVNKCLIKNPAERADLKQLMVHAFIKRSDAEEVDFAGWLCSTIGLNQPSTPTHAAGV
Chain of MAP kinase-activated protein kinase 3 (Homo sapiens) (Q16644 whole entry, looked up): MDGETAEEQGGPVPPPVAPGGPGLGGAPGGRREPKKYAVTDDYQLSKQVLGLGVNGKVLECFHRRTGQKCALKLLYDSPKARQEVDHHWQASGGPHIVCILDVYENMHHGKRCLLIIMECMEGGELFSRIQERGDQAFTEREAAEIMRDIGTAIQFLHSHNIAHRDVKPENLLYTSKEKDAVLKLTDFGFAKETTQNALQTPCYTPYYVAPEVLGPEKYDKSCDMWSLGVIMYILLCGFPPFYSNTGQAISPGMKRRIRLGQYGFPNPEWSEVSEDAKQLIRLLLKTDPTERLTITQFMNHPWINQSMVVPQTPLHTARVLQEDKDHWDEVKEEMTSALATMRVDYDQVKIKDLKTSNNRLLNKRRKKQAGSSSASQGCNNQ
Chain of Maternal embryonic leucine zipper kinase (Homo sapiens) (Q14680 whole entry, looked up): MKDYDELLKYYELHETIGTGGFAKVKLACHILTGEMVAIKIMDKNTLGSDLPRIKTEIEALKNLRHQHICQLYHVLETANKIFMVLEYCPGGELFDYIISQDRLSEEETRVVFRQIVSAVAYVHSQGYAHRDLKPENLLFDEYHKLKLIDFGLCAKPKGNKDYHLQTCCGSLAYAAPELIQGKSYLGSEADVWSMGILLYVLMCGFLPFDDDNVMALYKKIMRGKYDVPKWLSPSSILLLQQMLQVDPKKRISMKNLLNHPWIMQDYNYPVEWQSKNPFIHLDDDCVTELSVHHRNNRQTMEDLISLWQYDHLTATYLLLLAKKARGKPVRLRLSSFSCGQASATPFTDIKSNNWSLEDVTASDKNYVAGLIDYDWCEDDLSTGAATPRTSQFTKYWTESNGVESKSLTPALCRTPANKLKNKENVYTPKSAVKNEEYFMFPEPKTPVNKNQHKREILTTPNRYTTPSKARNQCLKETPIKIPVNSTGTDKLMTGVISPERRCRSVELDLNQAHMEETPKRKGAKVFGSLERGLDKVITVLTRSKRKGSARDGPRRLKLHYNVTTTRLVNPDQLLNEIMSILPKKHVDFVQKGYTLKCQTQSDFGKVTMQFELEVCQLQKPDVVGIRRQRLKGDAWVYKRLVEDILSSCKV
Chain of Serine/threonine-protein kinase MARK1 (Homo sapiens) (Q9P0L2 whole entry, looked up): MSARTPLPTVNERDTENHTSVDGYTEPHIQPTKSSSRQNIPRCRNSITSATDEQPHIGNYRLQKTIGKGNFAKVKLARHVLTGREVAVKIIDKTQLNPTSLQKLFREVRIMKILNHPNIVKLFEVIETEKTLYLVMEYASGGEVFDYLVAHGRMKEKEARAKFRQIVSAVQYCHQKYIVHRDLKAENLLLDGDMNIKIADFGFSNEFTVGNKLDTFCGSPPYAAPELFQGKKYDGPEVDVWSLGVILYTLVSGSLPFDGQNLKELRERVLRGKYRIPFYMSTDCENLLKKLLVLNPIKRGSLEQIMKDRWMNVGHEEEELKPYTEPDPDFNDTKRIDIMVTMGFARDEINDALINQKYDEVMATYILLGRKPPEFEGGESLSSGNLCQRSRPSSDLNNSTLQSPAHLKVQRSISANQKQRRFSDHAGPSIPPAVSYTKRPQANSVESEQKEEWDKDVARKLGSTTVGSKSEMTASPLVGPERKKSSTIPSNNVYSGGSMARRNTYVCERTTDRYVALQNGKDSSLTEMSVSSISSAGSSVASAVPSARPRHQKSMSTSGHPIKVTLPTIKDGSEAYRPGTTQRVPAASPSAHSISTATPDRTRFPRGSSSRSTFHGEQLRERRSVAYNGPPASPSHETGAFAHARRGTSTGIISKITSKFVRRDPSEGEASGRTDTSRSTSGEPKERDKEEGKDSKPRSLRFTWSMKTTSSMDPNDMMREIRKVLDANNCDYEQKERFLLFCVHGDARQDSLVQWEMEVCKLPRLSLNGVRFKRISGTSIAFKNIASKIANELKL
Chain of MAP kinase-activated protein kinase 2 (Homo sapiens) (P49137 whole entry, looked up): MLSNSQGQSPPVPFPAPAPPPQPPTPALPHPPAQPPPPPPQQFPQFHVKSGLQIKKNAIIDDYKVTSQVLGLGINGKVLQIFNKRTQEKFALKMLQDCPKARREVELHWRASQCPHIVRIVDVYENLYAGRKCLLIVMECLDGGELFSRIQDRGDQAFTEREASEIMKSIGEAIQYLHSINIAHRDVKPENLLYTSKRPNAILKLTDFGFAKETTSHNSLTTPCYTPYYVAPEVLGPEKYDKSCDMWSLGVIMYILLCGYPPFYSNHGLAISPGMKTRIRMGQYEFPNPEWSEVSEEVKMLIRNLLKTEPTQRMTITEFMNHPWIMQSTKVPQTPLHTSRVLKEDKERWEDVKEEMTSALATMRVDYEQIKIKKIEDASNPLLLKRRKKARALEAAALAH
Chain of Misshapen-like kinase 1 (Homo sapiens) (Q8N4C8 whole entry, looked up): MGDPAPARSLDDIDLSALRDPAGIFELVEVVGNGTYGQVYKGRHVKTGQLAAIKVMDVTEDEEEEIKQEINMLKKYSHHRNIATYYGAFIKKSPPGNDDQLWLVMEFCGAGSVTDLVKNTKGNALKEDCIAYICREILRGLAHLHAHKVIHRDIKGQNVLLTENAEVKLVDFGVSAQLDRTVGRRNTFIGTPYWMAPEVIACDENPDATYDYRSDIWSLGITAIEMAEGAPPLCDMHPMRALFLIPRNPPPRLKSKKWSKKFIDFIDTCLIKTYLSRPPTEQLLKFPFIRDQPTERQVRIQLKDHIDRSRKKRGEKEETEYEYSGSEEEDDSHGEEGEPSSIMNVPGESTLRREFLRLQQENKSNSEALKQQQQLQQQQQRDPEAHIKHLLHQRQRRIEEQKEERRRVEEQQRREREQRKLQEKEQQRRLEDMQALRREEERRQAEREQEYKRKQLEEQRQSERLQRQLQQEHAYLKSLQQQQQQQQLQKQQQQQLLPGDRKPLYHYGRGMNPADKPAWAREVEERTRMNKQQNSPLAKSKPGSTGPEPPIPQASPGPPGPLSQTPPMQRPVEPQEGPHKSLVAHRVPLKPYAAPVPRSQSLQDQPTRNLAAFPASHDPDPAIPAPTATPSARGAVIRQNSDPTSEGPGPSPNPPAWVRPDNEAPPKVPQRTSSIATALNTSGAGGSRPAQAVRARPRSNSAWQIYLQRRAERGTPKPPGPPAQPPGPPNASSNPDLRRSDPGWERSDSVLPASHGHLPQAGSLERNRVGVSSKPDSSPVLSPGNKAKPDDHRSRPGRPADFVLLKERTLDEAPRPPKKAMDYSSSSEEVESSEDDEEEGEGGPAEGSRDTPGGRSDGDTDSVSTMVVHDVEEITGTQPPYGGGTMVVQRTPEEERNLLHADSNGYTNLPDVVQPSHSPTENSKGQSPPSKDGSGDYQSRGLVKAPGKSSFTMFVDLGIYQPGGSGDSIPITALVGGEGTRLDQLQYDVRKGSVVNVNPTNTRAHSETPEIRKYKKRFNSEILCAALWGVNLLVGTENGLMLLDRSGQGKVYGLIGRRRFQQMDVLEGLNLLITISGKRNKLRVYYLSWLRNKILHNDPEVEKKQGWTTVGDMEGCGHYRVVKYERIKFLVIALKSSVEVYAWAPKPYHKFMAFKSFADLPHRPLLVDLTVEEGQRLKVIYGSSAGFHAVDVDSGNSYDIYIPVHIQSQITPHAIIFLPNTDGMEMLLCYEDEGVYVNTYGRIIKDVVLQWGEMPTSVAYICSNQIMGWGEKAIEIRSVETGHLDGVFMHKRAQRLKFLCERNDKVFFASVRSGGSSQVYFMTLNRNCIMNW

| Structure (SMILES) | residual activity [1] | residual activity [2] | residual activity [3] | residual activity [4] | residual activity [5] | residual activity [6] | residual activity [7] | residual activity [8] | residual activity [9] | residual activity [10] |
| --- | --- | --- | --- | --- | --- | --- | --- | --- | --- | --- |
| Oc1ccc(-c2nc(-c3ccc(F)cc3)c(-c3ccncc3)[nH]2)cc1 | 105% | 102% | 95% | 97% | 90% | 104% | 92% | 46% | 91% | 49% |
| COc1ccc(C(=O)Nc2sc3c(c2C(N)=O)CCCC3)cc1OC | 88% | 79% | 81% | 81% | 120% | 101% | 78% | 78% | 95% | 92% |
| N#Cc1cnc2cnc(NCc3cccnc3)cc2c1Nc1ccc(F)c(Cl)c1 | 64% |  | -1% | -1% | 91% | 91% | 2% | 0% | 93% | 90% |
| c1ccc(-c2n[nH]c3c2oc2ccccc23)cc1 |  |  | 69% | 44% |  |  | 43% | 7% | 73% | 34% |
| CC(C)n1cnc2/c(=N/c3cccc(Cl)c3)nc(NCCO)[nH]c21 | 92% | 116% | 50% | 26% | 81% | 91% | 56% | 16% | 98% | 69% |
| Cn1cnc2cc3c(Nc4cccc(Br)c4)ncnc3cc21 | 94% | 87% | 102% | 94% | 91% | 88% | 92% | 103% | 103% | 75% |
| O=Nc1c(-c2c(O)[nH]c3ccccc23)[nH]c2ccccc12 | 76% | 88% | 37% | 5% | 64% | 55% |  | 7% | 54% | 10% |
| Oc1n[nH]c2nnc(-c3c(-c4ccccc4)nn4ccccc34)cc12 | 90% | 86% | 75% | 76% | 104% | 109% | 53% | 36% | 105% | 92% |
| O=C1NC(=O)/C(=C\c2ccc3nccnc3c2)S1 | 85% | 91% | 86% | 71% | 108% | 84% | 64% | 31% | 89% | 61% |
| CC[n+]1c(/C=C/N(C)c2ccccc2)n(-c2ccccc2)c2ccc(-c3nc4ccccc4s3)cc21 | 63% | 86% | 108% | 111% | 138% | 95% | 91% | 46% | 102% | 84% |
| COc1ccc(OC)c2c(=S)c3ccccc3[nH]c12 |  | 89% | 87% | 74% | 114% | 110% | 102% | 84% | 108% | 94% |
| O=C1Nc2ccc(Br)cc2/C1=C\c1cc2c([nH]1)CCCC2 | 106% | 101% | 72% | 59% |  |  | 78% |  |  |  |
| Cc1cccc(-c2[nH]c(C(C)(C)C)nc2-c2ccc3c(c2)OCO3)n1 | 96% |  | 85% | 77% |  | 96% | 75% | 103% | 101% | 90% |
| COc1cc2ncnc(Nc3ccc(NC(=O)c4ccccc4)cc3)c2cc1OC | 98% | 93% | 105% | 95% |  |  | 77% | 50% |  | 92% |
| Oc1c2ccccc2c2c3c(cccc13)N=N2 | 69% | 103% | 38% | 6% | 75% | 50% | 13% | 0% | 86% | 50% |
| Nc1cccc(-c2cc3c(Oc4cccc(O)c4)ncnc3[nH]2)c1 | 82% |  | 51% | 11% | 94% | 102% | 73% | 29% | 41% | 7% |
| N#CC(C#N)=C(N)/C(C#N)=C/c1ccc(O)cc1 | 87% |  | 89% | 75% |  |  | 70% | 78% | 89% | 88% |
| Cc1cc(Nc2nc(-c3ccccc3)nc3ccccc23)n[nH]1 |  |  | 66% | 26% |  | 67% | 46% | 7% | 61% | 14% |
| COc1cc2ncc(-c3ccccc3)nc2cc1OC | 80% |  | 90% | 80% |  |  | 69% | 60% | 92% | 62% |
| c1ccc(-c2n[nH]cc2-c2ccnc3ccccc23)nc1 | 109% | 125% | 93% | 81% |  |  | 97% | 82% | 72% | 27% |
| C[C@@H](N)[C@H]1CC[C@H](C(=O)Nc2ccncc2)CC1 | 82% | 85% | 95% |  | 104% | 106% | 105% | 87% | 99% | 108% |
| O=C(Nc1cccc(Nc2cc(Nc3cccc(C(F)(F)F)c3)ncn2)c1)C1CC1 | 71% | 91% | 83% | 79% | 78% | 88% | 89% | 89% | 105% | 97% |
| CCC(=O)Nc1ccc2ncnc(Nc3cccc(Br)c3)c2c1 | 95% | 88% | 84% | 90% | 93% | 92% | 90% | 96% | 83% | 82% |
| Cc1cc2ncc(-c3ccccc3)nc2cc1C | 93% | 93% | 84% | 90% |  | 90% | 72% | 77% | 94% | 82% |
| O=C(O)c1ccc2c3c1cccc3c(=O)n1c3ccccc3nc21 | 95% | 106% | 81% | 35% | 94% | 97% | 91% | 53% |  | 5% |
| N#CCCc1ccc2c(c1)-c1[nH]c3ccc([N+](=O)[O-])cc3c1CC(=O)N2 | 39% | 49% | 30% | 9% |  |  | 69% | 52% | 38% | 17% |
| COc1ccc(S(=O)(=O)N(CCO)c2ccccc2CN(C)C/C=C/c2ccc(Cl)cc2)cc1 | 73% | 84% | 83% | 77% | 97% | 79% | 90% | 63% | 98% | 97% |
| Oc1ccc(Nc2nc(-c3ccc(Cl)cc3)cs2)cc1 | 71% | 116% | 104% | 93% | 106% | 112% | 114% | 100% | 104% | 83% |
| COc1cc2ncnc(Nc3ccc(O)c(Br)c3)c2cc1OC | 106% | 106% | 70% | 54% | 119% | 80% | 73% | 28% | 83% | 47% |
| Nc1ccc2ncnc(NCCc3ccc(Oc4ccccc4)cc3)c2c1 | 106% | 105% | 87% | 62% | 99% | 101% | 63% | 40% | 101% | 82% |
